# Positions count from the first letter of the chain named.
# Assays:
# Experiment in all cases: PBM; 200 nM protein, PBS
# Conditions in all cases: dsDNA, one strand shown
# HOXB4 [1] = target: HOXB4 (Homo sapiens, UniProt P17483 148-234)
# VENTX [2] = target: T1, VENTX (Homo sapiens, UniProt O95231 78-163, R121Q)
# T1 sequence: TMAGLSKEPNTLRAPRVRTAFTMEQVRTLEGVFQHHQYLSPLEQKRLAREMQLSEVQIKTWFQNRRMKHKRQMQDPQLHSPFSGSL
# HOXB9 [3] = target: HOXB9 (Homo sapiens, UniProt P17482 171-250, T197M)
# SIX6 [4] = target: T2, SIX6 (Homo sapiens, UniProt O95475 114-200, L167I)
# T2 sequence: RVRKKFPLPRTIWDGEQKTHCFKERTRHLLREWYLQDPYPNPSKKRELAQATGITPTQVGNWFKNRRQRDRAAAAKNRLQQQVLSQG
# VENTX [5] = target: T3, VENTX (Homo sapiens, UniProt O95231 78-163)
# T3 sequence: T1 sequence with Q44R
# SIX6 [6] = target: T4, SIX6 (Homo sapiens, UniProt O95475 114-200, L143V)
# T4 sequence: T2 sequence with L30V, I54L
# HOXA7 [7] = target: HOXA7 (Homo sapiens, UniProt P31268 116-202)
# Chain of HOXA7 (Homo sapiens, UniProt P31268 116-202) (P31268 116-202): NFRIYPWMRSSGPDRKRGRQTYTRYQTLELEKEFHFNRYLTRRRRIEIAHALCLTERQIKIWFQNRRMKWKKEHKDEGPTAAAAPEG
# ALX4 [8] = target: ALX4 (Homo sapiens, UniProt Q9H161 200-286)
# Chain of ALX4 (Homo sapiens, UniProt Q9H161 200-286) (Q9H161 200-286): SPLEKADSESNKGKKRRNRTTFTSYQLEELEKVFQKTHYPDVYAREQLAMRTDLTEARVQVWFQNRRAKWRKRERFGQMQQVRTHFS
# PAX4 [9] = target: T5, PAX4 (Homo sapiens, UniProt O43316 9-242, R200K)
# T5 sequence: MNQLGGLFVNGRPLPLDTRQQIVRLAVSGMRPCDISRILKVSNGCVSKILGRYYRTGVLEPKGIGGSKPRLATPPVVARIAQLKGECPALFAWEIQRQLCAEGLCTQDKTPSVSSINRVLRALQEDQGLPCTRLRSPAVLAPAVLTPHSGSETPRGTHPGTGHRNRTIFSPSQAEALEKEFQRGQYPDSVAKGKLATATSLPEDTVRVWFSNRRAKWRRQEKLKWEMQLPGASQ
# SIX6 [10] = target: T6, SIX6 (Homo sapiens, UniProt O95475 114-200, H141N)
# T6 sequence: T2 sequence with H28N, I54L
# SIX6 [11] = target: T7, SIX6 (Homo sapiens, UniProt O95475 114-200, T165P)
# T7 sequence: T2 sequence with T52P, I54L
# VENTX [12] = target: T8, VENTX (Homo sapiens, UniProt O95231 78-163, Y115F)
# T8 sequence: T1 sequence with Y38F, Q44R
# PAX4 [13] = target: T9, PAX4 (Homo sapiens, UniProt O43316 9-242)
# T9 sequence: T5 sequence with K192R
# SIX6 [14] = target: T10, SIX6 (Homo sapiens, UniProt O95475 114-200, L167M)
# T10 sequence: T2 sequence with I54M
# SIX6 [15] = target: T11, SIX6 (Homo sapiens, UniProt O95475 114-200, L143M)
# T11 sequence: T2 sequence with L30M, I54L
# SIX6 [16] = target: T12, SIX6 (Homo sapiens, UniProt O95475 114-200, L143I)
# T12 sequence: T2 sequence with L30I, I54L
# ALX4 [17] = target: ALX4 (Homo sapiens, UniProt Q9H161 200-286, Q225E)
# Chain of ALX4 (Homo sapiens, UniProt Q9H161 200-286, Q225E) (Q9H161 200-286 Q225E): as the sequence (Q9H161 200-286) above, with Q26E counted along it
# SIX6 [18] = target: T13, SIX6 (Homo sapiens, UniProt O95475 114-200, T165G)
# T13 sequence: T2 sequence with T52G, I54L
# HOXB9 [19] = target: HOXB9 (Homo sapiens, UniProt P17482 171-250)
# Chain of HOXB9 (Homo sapiens, UniProt P17482 171-250) (P17482 171-250): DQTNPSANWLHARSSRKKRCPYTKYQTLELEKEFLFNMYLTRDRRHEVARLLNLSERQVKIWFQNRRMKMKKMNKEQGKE
# SIX6 [20] = target: T14, SIX6 (Homo sapiens, UniProt O95475 114-200, T139Q)
# T14 sequence: T2 sequence with T26Q, I54L
# HOXB4 [21] = target: HOXB4 (Homo sapiens, UniProt P17483 148-234, V174I)
# Chain of HOXB4 (Homo sapiens, UniProt P17483 148-234, V174I) (P17483 148-234 V174I): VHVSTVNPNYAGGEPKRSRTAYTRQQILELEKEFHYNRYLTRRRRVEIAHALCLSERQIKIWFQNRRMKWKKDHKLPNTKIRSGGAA
# SIX6 [22] = target: T15, SIX6 (Homo sapiens, UniProt O95475 114-200, T165A)
# T15 sequence: T2 sequence with T52A, I54L
# PAX4 [23] = target: T16, PAX4 (Homo sapiens, UniProt O43316 9-242, R200Q)
# T16 sequence: T5 sequence with K192Q
# PAX4 [24] = target: T17, PAX4 (Homo sapiens, UniProt O43316 9-242, F177V)
# T17 sequence: T5 sequence with F169V, K192R
# SIX6 [25] = target: T18, SIX6 (Homo sapiens, UniProt O95475 114-200, L167V)
# T18 sequence: T2 sequence with I54V
# PAX4 [26] = target: T19, PAX4 (Homo sapiens, UniProt O43316 9-242, F177Y)
# T19 sequence: T5 sequence with F169Y, K192R
# PROP1 [27] = target: PROP1 (Homo sapiens, UniProt O75360 56-141)
# Chain of PROP1 (Homo sapiens, UniProt O75360 56-141) (O75360 56-141): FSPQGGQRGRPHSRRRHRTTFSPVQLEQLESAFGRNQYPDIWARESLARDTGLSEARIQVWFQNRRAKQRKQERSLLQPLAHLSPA
# SIX6 [28] = target: T20, SIX6 (Homo sapiens, UniProt O95475 114-200)
# T20 sequence: T2 sequence with I54L
# PROP1 [29] = target: PROP1 (Homo sapiens, UniProt O75360 56-141, R99H)
# Chain of PROP1 (Homo sapiens, UniProt O75360 56-141, R99H) (O75360 56-141 R99H): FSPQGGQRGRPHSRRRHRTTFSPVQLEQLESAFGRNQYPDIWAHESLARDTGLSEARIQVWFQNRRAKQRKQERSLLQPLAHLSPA
# SIX6 [30] = target: T21, SIX6 (Homo sapiens, UniProt O95475 114-200, T165I)
# T21 sequence: T2 sequence with T52I, I54L
# HOXB9 [31] = target: HOXB9 (Homo sapiens, UniProt P17482 171-250, R186Q)
# Chain of HOXB9 (Homo sapiens, UniProt P17482 171-250, R186Q) (P17482 171-250 R186Q): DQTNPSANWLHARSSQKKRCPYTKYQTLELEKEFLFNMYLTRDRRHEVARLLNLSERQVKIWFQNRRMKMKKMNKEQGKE
# PROP1 [32] = target: PROP1 (Homo sapiens, UniProt O75360 56-141, F88S)
# Chain of PROP1 (Homo sapiens, UniProt O75360 56-141, F88S) (O75360 56-141 F88S): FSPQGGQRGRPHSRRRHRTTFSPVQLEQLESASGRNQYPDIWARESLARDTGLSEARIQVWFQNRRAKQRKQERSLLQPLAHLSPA
# PAX4 [33] = target: T22, PAX4 (Homo sapiens, UniProt O43316 9-242, R227W)
# T22 sequence: T5 sequence with K192R, R219W
# HOXA7 [34] = target: HOXA7 (Homo sapiens, UniProt P31268 116-202, W177C)
# Chain of HOXA7 (Homo sapiens, UniProt P31268 116-202, W177C) (P31268 116-202 W177C): as the sequence (P31268 116-202) above, with W62C counted along it
# HOXB6 [35] = target: HOXB6 (Homo sapiens, UniProt P17509 132-218, K202E)
# Chain of HOXB6 (Homo sapiens, UniProt P17509 132-218, K202E) (P17509 132-218 K202E): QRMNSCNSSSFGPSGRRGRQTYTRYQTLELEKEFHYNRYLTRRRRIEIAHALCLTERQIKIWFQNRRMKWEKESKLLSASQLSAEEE
# HOXB6 [36] = target: HOXB6 (Homo sapiens, UniProt P17509 132-218)
# Chain of HOXB6 (Homo sapiens, UniProt P17509 132-218) (P17509 132-218): as the sequence (P17509 132-218 K202E) above, with E71K counted along it
# HOXA4 [37] = target: HOXA4 (Homo sapiens, UniProt Q00056 201-287, W262R)
# Chain of HOXA4 (Homo sapiens, UniProt Q00056 201-287, W262R) (Q00056 201-287 W262R): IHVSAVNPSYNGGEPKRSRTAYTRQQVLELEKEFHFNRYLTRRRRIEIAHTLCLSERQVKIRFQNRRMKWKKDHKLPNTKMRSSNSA
# HOXA2 [38] = target: HOXA2 (Homo sapiens, UniProt O43364 129-215, R185T)
# Chain of HOXA2 (Homo sapiens, UniProt O43364 129-215, R185T) (O43364 129-215 R185T): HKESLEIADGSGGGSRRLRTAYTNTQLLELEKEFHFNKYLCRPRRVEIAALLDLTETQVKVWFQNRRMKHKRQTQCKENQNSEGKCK
# HOXA4 [39] = target: HOXA4 (Homo sapiens, UniProt Q00056 201-287, R217L)
# Chain of HOXA4 (Homo sapiens, UniProt Q00056 201-287, R217L) (Q00056 201-287 R217L): as the sequence (Q00056 201-287 W262R) above, with R17L, R62W counted along it
# HOXA2 [40] = target: HOXA2 (Homo sapiens, UniProt O43364 129-215, R185K)
# Chain of HOXA2 (Homo sapiens, UniProt O43364 129-215, R185K) (O43364 129-215 R185K): as the sequence (O43364 129-215 R185T) above, with T57K counted along it
# HOXA4 [41] = target: HOXA4 (Homo sapiens, UniProt Q00056 201-287)
# Chain of HOXA4 (Homo sapiens, UniProt Q00056 201-287) (Q00056 201-287): as the sequence (Q00056 201-287 W262R) above, with R62W counted along it
# VAX1 [42] = target: VAX1 (Homo sapiens, UniProt Q5SQQ9 86-172)
# Chain of VAX1 (Homo sapiens, UniProt Q5SQQ9 86-172) (Q5SQQ9 86-172): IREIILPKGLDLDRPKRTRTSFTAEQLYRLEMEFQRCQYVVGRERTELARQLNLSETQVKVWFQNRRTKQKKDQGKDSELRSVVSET
# VAX1 [43] = target: VAX1 (Homo sapiens, UniProt Q5SQQ9 86-172, T142I)
# Chain of VAX1 (Homo sapiens, UniProt Q5SQQ9 86-172, T142I) (Q5SQQ9 86-172 T142I): as the sequence (Q5SQQ9 86-172) above, with T57I counted along it
# HOXA2 [44] = target: HOXA2 (Homo sapiens, UniProt O43364 129-215, Y150S)
# Chain of HOXA2 (Homo sapiens, UniProt O43364 129-215, Y150S) (O43364 129-215 Y150S): as the sequence (O43364 129-215 R185T) above, with Y22S, T57R counted along it
# HOXA4 [45] = target: HOXA4 (Homo sapiens, UniProt Q00056 201-287, W262F)
# Chain of HOXA4 (Homo sapiens, UniProt Q00056 201-287, W262F) (Q00056 201-287 W262F): as the sequence (Q00056 201-287 W262R) above, with R62F counted along it
# HOXA2 [46] = target: HOXA2 (Homo sapiens, UniProt O43364 129-215)
# Chain of HOXA2 (Homo sapiens, UniProt O43364 129-215) (O43364 129-215): as the sequence (O43364 129-215 R185T) above, with T57R counted along it
# VAX1 [47] = target: VAX1 (Homo sapiens, UniProt Q5SQQ9 86-172, K157R)
# Chain of VAX1 (Homo sapiens, UniProt Q5SQQ9 86-172, K157R) (Q5SQQ9 86-172 K157R): as the sequence (Q5SQQ9 86-172) above, with K72R counted along it
# Chain of HOXB4 (Homo sapiens, UniProt P17483 148-234) (P17483 148-234): as the sequence (P17483 148-234 V174I) above, with I27V counted along it
# Chain of HOXB9 (Homo sapiens, UniProt P17482 171-250, T197M) (P17482 171-250 T197M): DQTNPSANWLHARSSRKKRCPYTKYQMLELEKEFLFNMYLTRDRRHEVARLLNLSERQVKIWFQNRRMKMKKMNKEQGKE
sequence,measurement,setting,value
CGTCCCGC,binding signal,HOXB4 [1],"7.48 upbm affinity estimate (log intensity, higher = more binding, comparable within an allelic series)"
same,binding signal,VENTX [2],"7.82 upbm affinity estimate (log intensity, higher = more binding, comparable within an allelic series)"
same,binding signal,HOXB9 [3],"8.41 upbm affinity estimate (log intensity, higher = more binding, comparable within an allelic series)"
same,binding signal,SIX6 [4],"8.81 upbm affinity estimate (log intensity, higher = more binding, comparable within an allelic series)"
same,binding signal,VENTX [5],"7.89 upbm affinity estimate (log intensity, higher = more binding, comparable within an allelic series)"
same,binding signal,SIX6 [6],"8.68 upbm affinity estimate (log intensity, higher = more binding, comparable within an allelic series)"
same,binding signal,HOXA7 [7],"8.5 upbm affinity estimate (log intensity, higher = more binding, comparable within an allelic series)"
same,binding signal,ALX4 [8],"8 upbm affinity estimate (log intensity, higher = more binding, comparable within an allelic series)"
same,binding signal,PAX4 [9],"9.13 upbm affinity estimate (log intensity, higher = more binding, comparable within an allelic series)"
same,binding signal,SIX6 [10],"8.86 upbm affinity estimate (log intensity, higher = more binding, comparable within an allelic series)"
same,binding signal,SIX6 [11],"8.88 upbm affinity estimate (log intensity, higher = more binding, comparable within an allelic series)"
same,binding signal,VENTX [12],"7.87 upbm affinity estimate (log intensity, higher = more binding, comparable within an allelic series)"
same,binding signal,PAX4 [13],"9.17 upbm affinity estimate (log intensity, higher = more binding, comparable within an allelic series)"
same,binding signal,SIX6 [14],"8.79 upbm affinity estimate (log intensity, higher = more binding, comparable within an allelic series)"
same,binding signal,SIX6 [15],"8.75 upbm affinity estimate (log intensity, higher = more binding, comparable within an allelic series)"
same,binding signal,SIX6 [16],"8.79 upbm affinity estimate (log intensity, higher = more binding, comparable within an allelic series)"
same,binding signal,ALX4 [17],"8.06 upbm affinity estimate (log intensity, higher = more binding, comparable within an allelic series)"
same,binding signal,SIX6 [18],"8.8 upbm affinity estimate (log intensity, higher = more binding, comparable within an allelic series)"
same,binding signal,HOXB9 [19],"8.35 upbm affinity estimate (log intensity, higher = more binding, comparable within an allelic series)"
same,binding signal,SIX6 [20],"8.84 upbm affinity estimate (log intensity, higher = more binding, comparable within an allelic series)"
same,binding signal,HOXB4 [21],"7.45 upbm affinity estimate (log intensity, higher = more binding, comparable within an allelic series)"
same,binding signal,SIX6 [22],"8.8 upbm affinity estimate (log intensity, higher = more binding, comparable within an allelic series)"
same,binding signal,PAX4 [23],"9.15 upbm affinity estimate (log intensity, higher = more binding, comparable within an allelic series)"
same,binding signal,PAX4 [24],"9.15 upbm affinity estimate (log intensity, higher = more binding, comparable within an allelic series)"
same,binding signal,SIX6 [25],"8.87 upbm affinity estimate (log intensity, higher = more binding, comparable within an allelic series)"
same,binding signal,PAX4 [26],"9.19 upbm affinity estimate (log intensity, higher = more binding, comparable within an allelic series)"
same,binding signal,PROP1 [27],"6.64 upbm affinity estimate (log intensity, higher = more binding, comparable within an allelic series)"
same,binding signal,SIX6 [28],"8.76 upbm affinity estimate (log intensity, higher = more binding, comparable within an allelic series)"
same,binding signal,PROP1 [29],"6.65 upbm affinity estimate (log intensity, higher = more binding, comparable within an allelic series)"
same,binding signal,SIX6 [30],"8.78 upbm affinity estimate (log intensity, higher = more binding, comparable within an allelic series)"
same,binding signal,HOXB9 [31],"8.38 upbm affinity estimate (log intensity, higher = more binding, comparable within an allelic series)"
same,binding signal,PROP1 [32],"6.67 upbm affinity estimate (log intensity, higher = more binding, comparable within an allelic series)"
same,binding signal,PAX4 [33],"9.22 upbm affinity estimate (log intensity, higher = more binding, comparable within an allelic series)"
same,binding signal,HOXA7 [34],"8.32 upbm affinity estimate (log intensity, higher = more binding, comparable within an allelic series)"
CCTACAGG,binding signal,HOXB4 [1],"7.69 upbm affinity estimate (log intensity, higher = more binding, comparable within an allelic series)"
same,binding signal,HOXB9 [3],"8.54 upbm affinity estimate (log intensity, higher = more binding, comparable within an allelic series)"
same,binding signal,HOXB6 [35],"9 upbm affinity estimate (log intensity, higher = more binding, comparable within an allelic series)"
same,binding signal,HOXB9 [19],"8.25 upbm affinity estimate (log intensity, higher = more binding, comparable within an allelic series)"
same,binding signal,HOXB4 [21],"7.75 upbm affinity estimate (log intensity, higher = more binding, comparable within an allelic series)"
same,binding signal,HOXB9 [31],"8.25 upbm affinity estimate (log intensity, higher = more binding, comparable within an allelic series)"
same,binding signal,HOXB6 [36],"8.98 upbm affinity estimate (log intensity, higher = more binding, comparable within an allelic series)"
CCTGACCC,binding signal,HOXB4 [1],"7.93 upbm affinity estimate (log intensity, higher = more binding, comparable within an allelic series)"
same,binding signal,HOXB9 [3],"8.77 upbm affinity estimate (log intensity, higher = more binding, comparable within an allelic series)"
same,binding signal,HOXB9 [19],"8.65 upbm affinity estimate (log intensity, higher = more binding, comparable within an allelic series)"
same,binding signal,HOXB4 [21],"7.87 upbm affinity estimate (log intensity, higher = more binding, comparable within an allelic series)"
same,binding signal,HOXB9 [31],"8.66 upbm affinity estimate (log intensity, higher = more binding, comparable within an allelic series)"
CTAATGAG,binding signal,HOXB4 [1],"13 upbm affinity estimate (log intensity, higher = more binding, comparable within an allelic series)"
same,binding signal,VENTX [2],"11.9 upbm affinity estimate (log intensity, higher = more binding, comparable within an allelic series)"
same,binding signal,HOXA4 [37],"10.5 upbm affinity estimate (log intensity, higher = more binding, comparable within an allelic series)"
same,binding signal,VENTX [5],"12.6 upbm affinity estimate (log intensity, higher = more binding, comparable within an allelic series)"
same,binding signal,VENTX [12],"12 upbm affinity estimate (log intensity, higher = more binding, comparable within an allelic series)"
same,binding signal,HOXA2 [38],"13.3 upbm affinity estimate (log intensity, higher = more binding, comparable within an allelic series)"
same,binding signal,HOXA4 [39],"11.8 upbm affinity estimate (log intensity, higher = more binding, comparable within an allelic series)"
same,binding signal,HOXB4 [21],"13.6 upbm affinity estimate (log intensity, higher = more binding, comparable within an allelic series)"
same,binding signal,HOXA2 [40],"13.6 upbm affinity estimate (log intensity, higher = more binding, comparable within an allelic series)"
same,binding signal,HOXA4 [41],"13.8 upbm affinity estimate (log intensity, higher = more binding, comparable within an allelic series)"
same,binding signal,VAX1 [42],"13.6 upbm affinity estimate (log intensity, higher = more binding, comparable within an allelic series)"
same,binding signal,VAX1 [43],"13.3 upbm affinity estimate (log intensity, higher = more binding, comparable within an allelic series)"
same,binding signal,HOXA2 [44],"10.6 upbm affinity estimate (log intensity, higher = more binding, comparable within an allelic series)"
same,binding signal,HOXA4 [45],"11.6 upbm affinity estimate (log intensity, higher = more binding, comparable within an allelic series)"
same,binding signal,HOXA2 [46],"12.8 upbm affinity estimate (log intensity, higher = more binding, comparable within an allelic series)"
same,binding signal,VAX1 [47],"13.4 upbm affinity estimate (log intensity, higher = more binding, comparable within an allelic series)"
CCGCCTAG,binding signal,HOXB4 [1],"7.58 upbm affinity estimate (log intensity, higher = more binding, comparable within an allelic series)"
same,binding signal,HOXB9 [3],"8.4 upbm affinity estimate (log intensity, higher = more binding, comparable within an allelic series)"
same,binding signal,HOXB9 [19],"8.41 upbm affinity estimate (log intensity, higher = more binding, comparable within an allelic series)"
same,binding signal,HOXB4 [21],"7.95 upbm affinity estimate (log intensity, higher = more binding, comparable within an allelic series)"
same,binding signal,HOXB9 [31],"8.38 upbm affinity estimate (log intensity, higher = more binding, comparable within an allelic series)"

# From PMC11006913
